CHT block: inhibitors of human choline transporter CHT; High affinity choline transporter 1 (Homo sapiens), Q9GZV3; CHT-expressing cells, membrane potential dye, choline response; active compounds read low; B-score at 10 µM; actives 0.86% (n = 310,000);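 active = B-score over 3 SD under the library average, and starting fluorescence ratio not unusually high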;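 note: choline stimulus applied at its EC90 after an EC20 pre-addition; B-score computed on integrated fluorescence ratio after choline addition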
Target sequence (Q9GZV3 whole entry, looked up): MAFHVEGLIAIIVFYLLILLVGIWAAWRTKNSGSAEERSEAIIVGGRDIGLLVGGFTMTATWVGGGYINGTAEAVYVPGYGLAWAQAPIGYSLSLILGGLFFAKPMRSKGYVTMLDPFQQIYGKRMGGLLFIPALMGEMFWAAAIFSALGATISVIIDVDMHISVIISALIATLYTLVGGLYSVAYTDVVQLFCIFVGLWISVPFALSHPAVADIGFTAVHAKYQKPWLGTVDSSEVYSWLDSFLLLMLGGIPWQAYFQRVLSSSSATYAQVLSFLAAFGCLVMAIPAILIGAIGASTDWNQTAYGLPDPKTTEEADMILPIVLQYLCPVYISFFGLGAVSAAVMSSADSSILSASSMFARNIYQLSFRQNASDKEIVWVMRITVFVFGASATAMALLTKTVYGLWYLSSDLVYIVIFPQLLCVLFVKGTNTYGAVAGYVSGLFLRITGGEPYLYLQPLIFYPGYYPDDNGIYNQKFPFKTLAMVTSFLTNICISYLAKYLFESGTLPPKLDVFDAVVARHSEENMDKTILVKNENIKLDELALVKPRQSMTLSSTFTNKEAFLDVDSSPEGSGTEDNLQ
GPR7 antagonist: GPR7 receptor antagonists, primary screen, cell-based, fluorescence, single concentration; AID 1861, 2009; inhibition, % at 4.4 µM; GPR7-expressing cells, fluorescence antagonist assay; actives 1.1% (n = 290,000); in the data active = inhibition above about 16%, passing the limit was not always enough;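 note: cells stimulated with the agonist NPW; 0% = agonist with vehicle and 100% = vehicle without agonist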
ANO1 block: TMEM16A chloride channel inhibitors, primary screen, cell-based, HTS | Anoctamin-1 (Mus musculus), Q8BHY3 | HEK293 TMEM16A/YFP iodide influx fluorescence, ionomycin | normalized B-score (activity score, 25-100; higher = stronger inhibition) at 10 µM | actives 1.2% (n = 310,000);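 active = ratio plate-corrected score three or more library SD toward inhibition, starting fluorescence score within five deviations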;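 note: score derived from kinetic fluorescence span divided by baseline fluorescence per well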
Kir21 block: inhibitors of mouse Kir2.1 inward-rectifier potassium channel. Inward rectifier potassium channel 2 (Mus musculus), P35561. HEK293-Kir2.1, FluxOR thallium flux fluorescence; active compounds read low. B-score at 10 µM. actives 0.85% (n = 310,000). AID 1672, 2009;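 active = fluorescence ratio B-score at or below minus 3 SD of library scores, with starting-brightness B-score within 2 SD, cut at about -4.2 in these data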;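 note: channel flux triggered by added potassium and thallium sulfate stimulus; B-score of peak minus minimum fluorescence over baseline after thallium stimulus; more negative B-score means stronger Kir2.1 block with less thallium influx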
CHT allo act: CHT positive allosteric modulators, primary screen, cell-based, membrane potential dye, choline EC20; CHT-expressing cells; active compounds read high; LV-AA mutant CHT in HEK293 cells; B-score at 10 µM; actives 0.49% (n = 310,000); AID 488977, 2010;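 active = initial fluorescence not abnormally high and integrated response B-score, plate-corrected, over 3 SD above library mean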
ANO1 activ: TMEM16A chloride channel activators or potentiators, primary screen, cell-based, HTS. HEK293 TMEM16A/YFP-H148Q/I152L, iodide quench fluorescence; active compounds read low. B-score at 10 µM. actives 0.3% (n = 340,000). AID 623877, 2012;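 active = fluorescence-ratio B-score plate-corrected deviation score at least 3 library SD below zero, with starting fluorescence score within 5 deviations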;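 note: channel opened by trigger with iodide after compound preincubation; score built on the fluorescence ratio of max minus min over baseline; more negative score means more quench and so TMEM16A activation or potentiation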
GPR7 antag cf: GPR7 receptor antagonists, confirmation, cell-based, fluorescence, single concentration; inhibition, % at 4.4 µM; GPR7-expressing cells, calcium fluorescence antagonist mode; shares compounds with GPR7 antagonist; actives 52% (n = 2,400); in the data active = inhibition above about 24%;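 note: stimulated with the GPR7 agonist NPW; 0% = agonist plus vehicle and 100% = vehicle alone without agonist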
MCHR1 antag: MCHR1 antagonists in cells, counter-screen for GPR7 antagonist project, cell-based, fluorescence, human; shares compounds with GPR7 antagonist; actives 62% (n = 2,400); inhibition, % at 4.4 µM; MCHR1-expressing cells, fluorescence antagonist assay; in the data active = inhibition above about 22%;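 note: 0% = vehicle with agonist and 100% = vehicle without agonist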
Active calls of the source: *; i = inactive; / = no result shown. The list is not random: actives were taken first. Their share in the collection is about 3.7%.

SMILES	CHT block	GPR7 antagonist	ANO1 block	Kir21 block	CHT allo act	ANO1 activ	GPR7 antag cf	MCHR1 antag
COc1cc(-c2n[nH]c(=S)n2/N=C/c2cccn2C)cc(OC)c1OC	i	80*	i	0.12	i	i	88*	74*
COc1ccc(OC)c(N=c2oc3c(OC)cccc3cc2C(=O)NCc2ccco2)c1	i	/	i	0.62	i	i	/	/
CCOC(=O)C1(Cc2ccc(OC)cc2)CCN(C(=O)c2cc(C)on2)CC1	i	25*	i	0.3	i	i	0	3
O=c1[nH]c(C2CCN(S(=O)(=O)c3ccccc3)CC2)nc2c1nnn2Cc1cccc(Cl)c1	i	25*	i	-0.43	i	i	8	-8
N#CC1(NC(=O)CN2C(=O)c3ccc([N+](=O)[O-])cc3C2=O)CCCCC1	i	/	i	0.56	i	i	/	/
CC1(C)CC(=O)C(CC(=O)Nc2cc(C(F)(F)F)ccc2Cl)C(=O)C1	i	-12	i	-0.68	i	i	/	/
Cc1ccc2nc(-c3ccncc3)cc(-c3ccccc3)c2c1	i	-15	i	0.43	i	i	/	/
c1ccc(Cn2nnnc2C(c2cccs2)N2CCc3ccccc3C2)cc1 (stereo not given)	i	23*	i	-0.34	i	i	-6	39*
O=C(COc1nc2ccccc2nc1N1CCOCC1)Nc1cccc(S(=O)(=O)N2CCCCC2)c1	i	3	i	-0.01	i	i	/	/
CCOc1cc(CNC(C)(C)CO)cc(Br)c1OCc1ccc(Cl)cc1Cl	i	46*	i	-9.4*	i	i	67*	78*
COc1ccccc1CNCC(O)(c1ccc(F)cc1)c1ccc(F)cc1	i	40*	i	-5.9*	i	i	41*	36*
CCOC(=O)C(C)Oc1cccc2c(=O)n(CC(=O)NCc3ccccc3)ccc12 (stereo not given)	i	22*	i	-0.31	i	i	14	20
Cc1ccc(CCNC(=O)C2CC(=O)N(C3CCCCC3)C2)cc1 (stereo not given)	i	28*	i	-0.26	i	i	-13	-1
O=C1CCCN2N=C(SCC(=O)N3N=C(c4ccc(Br)cc4)CC3c3ccc(F)cc3)SC2=N1 (stereo not given)	i	22*	i	-2.3	i	i	-11	-2
COC(=O)[C@H](CC(C)C)NS(=O)(=O)N(Cc1ccccc1)[C@@H](CC(C)C)C(=O)OC	/	/	/	/	/	i	/	/
O=C(Nc1nc2ccccc2s1)C1CCCN1S(=O)(=O)c1ccc(Cl)cc1 (stereo not given)	i	-12	i	0.2	i	i	/	/
OCCCCNCc1ccc(OCc2ccc(Cl)cc2Cl)cc1	i	39*	i	-7.1*	i	i	66*	59*
Cc1ccc(S(=O)(=O)N(C)Cc2ccc(-c3nnco3)cc2)cc1	i	26*	i	-0.65	i	i	47*	42*
Cc1ccc(-c2csc3ncnc(N4CCN(C(=O)c5ccccc5)CC4)c23)cc1	i	29*	i	-1.3	i	i	36*	53*
COC(=O)C1CCc2c(ccc3c2CCCC3)C1=O (stereo not given)	/	/	/	/	/	i	/	/

From PubChem BioAssay
